Experimental data published in PubChem BioAssay AID1159580 (chemical genetic matrix, 2015).
Values joined by “and” are separate entries in the source; they are usually repeats but may differ in a detail not shown here. Equal entries are not always repeated. The campaign covered roughly 5,500 compounds. About 2,000 (36%) were called active. Inconclusive results (about 18%) are left out. No stated cut-off is given here; in the data, active means normalized growth mostly below about 0.91 (no sharp cut-off); inconclusive means no clear call, values can overlap the other calls; inactive means mostly above about 0.92. The list shows a part of the results.

Assay: chemical genetic growth profiling, strain panel (AID 1159580);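 further: tested at 20 µM; growth read once vehicle control cultures reached saturation at 30 °C; 1 = growth at the plate median or of vehicle wells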
Details: S. cerevisiae deletion strains, growth OD

Measured: normalized growth

S=C=NCc1ccccc1
active: locus YAL013W, strain DEP1, stronger effect = lower value 0.0579 | locus YAL021C, strain ccr4, stronger effect = lower value 0.661 | locus YAL026C, strain drs2, stronger effect = lower value 0.0761 | locus YAL030W, strain snc1, stronger effect = lower value 0.0648 | locus YBL061C, strain skt5, stronger effect = lower value 0.079 | locus YBR009C, strain hhf1, stronger effect = lower value 0.0753 | locus YBR021W, strain FUR4, stronger effect = lower value 0.17 | locus YBR023C, strain chs3, stronger effect = lower value 0.0813 | locus YBR171W, strain sec66, stronger effect = lower value 0.117 | locus YBR229C, strain ROT2, stronger effect = lower value 0.0461 | locus YBR231C, strain swc5, stronger effect = lower value 0.0718 | locus YBR279W, strain paf1, stronger effect = lower value 0.0918 | locus YCL011C, strain gbp2, stronger effect = lower value 0.0749 | locus YCL016C, strain dcc1, stronger effect = lower value 0.0958 | locus YCL029C, strain bik1, stronger effect = lower value 0.0592 | locus YCL061C, strain MRC1, stronger effect = lower value 0.0833 | locus YCL069W, strain vba3, stronger effect = lower value 0.0787 | locus YCR088W, strain abp1, stronger effect = lower value 0.069 | locus YDL005C, strain med2, stronger effect = lower value 0.583 | locus YDL035C, strain GPR1, stronger effect = lower value 0.0548 | locus YDL040C, strain nat1, stronger effect = lower value 0.139 | locus YDL074C, strain BRE1, stronger effect = lower value 0.0981 | locus YDL101C, strain DUN1, stronger effect = lower value 0.0649 | locus YDL134C, strain PPH21, stronger effect = lower value 0.0517 | locus YDL185W, strain tfp1, stronger effect = lower value 0.0574 | locus YDL192W, strain arf1, stronger effect = lower value 0.0627 | locus YDR001C, strain nth1, stronger effect = lower value 0.07 | locus YDR069C, strain doa4, stronger effect = lower value 0.143 | locus YDR101C, strain arx1, stronger effect = lower value 0.0574 | locus YDR137W, strain rgp1, stronger effect = lower value 0.616 | locus YDR150W, strain NUM1, stronger effect = lower value 0.0586 | locus YDR159W, strain sac3, stronger effect = lower value 0.275 | locus YDR162C, strain NBP2, stronger effect = lower value 0.0541 | locus YDR195W, strain ref2 0.187 | locus YDR297W, strain sur2, stronger effect = lower value 0.068 | locus YDR318W, strain mcm21, stronger effect = lower value 0.0636 | locus YDR334W, strain swr1, stronger effect = lower value 0.0851 | locus YDR335W, strain msn5, stronger effect = lower value 0.0739 | locus YDR388W, stronger effect = lower value 0.061 | locus YDR392W, strain spt3, stronger effect = lower value 0.112 | locus YDR502C, strain sam2, stronger effect = lower value 0.0605 | locus YEL003W, strain gim4, stronger effect = lower value 0.0605 | locus YEL037C, strain rad23, stronger effect = lower value 0.178 | locus YEL061C, strain CIN8 (second series), stronger effect = lower value 0.0786 | locus YEL061C, strain CIN8, stronger effect = lower value 0.05 | locus YER015W, strain faa2, stronger effect = lower value 0.0762 | locus YER016W, strain bim1, stronger effect = lower value 0.081 | locus YER110C, stronger effect = lower value 0.0778 | locus YER111C, strain swi4, stronger effect = lower value 0.0829 | locus YER155C, strain BEM2 (second series), stronger effect = lower value 0.0957 | locus YER155C, strain BEM2, stronger effect = lower value 0.0627 | locus YER167W, strain BCK2, stronger effect = lower value 0.0526 | locus YFR010W, strain ubp6, stronger effect = lower value 0.136 | locus YGL078C, strain dbp3, stronger effect = lower value 0.0565 | locus YGL086W, strain mad1, stronger effect = lower value 0.0589 | locus YGL167C, strain pmr1, stronger effect = lower value 0.393 | locus YGL173C, strain kem1, stronger effect = lower value 0.214 | locus YGL227W, strain vid30, stronger effect = lower value 0.072 | locus YGL240W, strain doc1, stronger effect = lower value 0.203 | locus YGL248W, strain PDE1, stronger effect = lower value 0.0468 | locus YGL253W, strain hxk2, stronger effect = lower value 0.0793 | locus YGR078C, strain PAC10, stronger effect = lower value 0.0557 | locus YGR135W, strain pre9, stronger effect = lower value 0.066 | locus YGR229C, strain SMI1, stronger effect = lower value 0.0658 | locus YGR252W, strain gcn5, stronger effect = lower value 0.176 | locus YHR013C, strain ard1, stronger effect = lower value 0.175 | locus YHR027C, strain rpn1, stronger effect = lower value 0.103 | locus YHR030C, strain SLT2, stronger effect = lower value 0.0491 and 0.174 | locus YHR079C, strain IRE1 (second series), stronger effect = lower value 0.0547 | locus YHR079C, strain IRE1, stronger effect = lower value 0.181 | locus YHR094C, strain hxt1, stronger effect = lower value 0.0577 | locus YHR129C, strain ARP1, stronger effect = lower value 0.0553 | locus YHR142W, strain chs7, stronger effect = lower value 0.0817 | locus YHR200W, strain rpn10, stronger effect = lower value 0.0598 | locus YIL066C, strain RNR3, stronger effect = lower value 0.0519 | locus YIL073C, strain SPO22, stronger effect = lower value 0.132 | locus YIL125W, strain kgd1, stronger effect = lower value 0.0561 | locus YIR030C, strain dcg1, stronger effect = lower value 0.0588 | locus YJL092W, strain hpr5, stronger effect = lower value 0.08 | locus YJL095W, strain BCK1 (second series), stronger effect = lower value 0.0601 | locus YJL095W, strain BCK1, stronger effect = lower value 0.0573 and 0.268 | locus YJL115W, strain asf1, stronger effect = lower value 0.123 | locus YJL129C, strain trk1, stronger effect = lower value 0.257 | locus YJL134W, strain LCB3, stronger effect = lower value 0.0484 | locus YJL154C, strain vps35, stronger effect = lower value 0.165 | locus YJL164C, strain tpk1, stronger effect = lower value 0.0744 | locus YJL166W, strain qcr8, stronger effect = lower value 0.0848 | locus YJL168C, strain set2, stronger effect = lower value 0.0599 | locus YJL187C, strain SWE1 (second series), stronger effect = lower value 0.0487 | locus YJL187C, strain SWE1, stronger effect = lower value 0.0904 | locus YJR043C, strain POL32, stronger effect = lower value 0.0693 | locus YJR066W, strain TOR1, stronger effect = lower value 0.735
